# How the values were obtained:
# Conditions in all cases: concentration: 1 μM, replicates: in singlicate; n = 1
# [1] = system: TIE1
# [2] = system: T1, TIE2
# T1 construct: gene TEK
# [3] = system: TLK1
# [4] = system: TLK2
# [5] = system: TNIK
# [6] = system: TNK1
# [7] = system: TNK2
# [8] = system: TNNI3K
# [9] = system: T2, TRKA
# T2 construct: gene NTRK1
# [10] = system: TRKB
# [11] = system: T3, TRKC
# T3 construct: gene NTRK3
# [12] = system: TRPM6
# [13] = system: TSSK1B
# [14] = system: TSSK3
# [15] = system: TTK
# [16] = system: TXK
# [17] = system: TYK2(JH1domain-catalytic)
# [18] = system: TYK2(JH2domain-pseudokinase)
# [19] = system: TYRO3
# [20] = system: ULK1
# 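Further: KINOMEscan kinase panel screen.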
Compound,%Inh [1] [%],%Inh [2] [%],%Inh [3] [%],%Inh [4] [%],%Inh [5] [%],%Inh [6] [%],%Inh [7] [%],%Inh [8] [%],%Inh [9] [%],%Inh [10] [%],%Inh [11] [%],%Inh [12] [%],%Inh [13] [%],%Inh [14] [%],%Inh [15] [%],%Inh [16] [%],%Inh [17] [%],%Inh [18] [%],%Inh [19] [%],%Inh [20] [%]
Nc1nccc2scc(-c3ccc4c(c3)CCN4C(=O)Cc3cc(F)ccc3F)c12 [GSK2587663],54,1,4,0,0,0,23,4,0,42,40,5,5,15,2,5,18,11,0,6
FC(F)(F)c1ccc(-c2nn3ncccc3c2-c2ccnc(Nc3cccc(C(F)(F)F)c3)n2)cc1 [GW828205],0,52,0,8,0,0,0,0,0,0,0,0,0,0,0,3,0,0,0,0
COc1ccc(Nc2nccc(N3CCC(NC(=O)Nc4ccc5c(c4)OCO5)C3)n2)cc1 (stereo not drawn) [GSK1379745],19,0,18,0,1,0,14,11,64,41,51,0,0,31,0,3,45,15,0,9
CNc1nccc(-c2c(-c3ccc(F)cc3)ncn2C2CCN(C)CC2)n1 [SB-222903],0,0,0,0,21,25,0,0,20,0,0,0,0,0,23,0,0,0,0,0
c1ccc(-c2ccc3c(-c4ccnc(Nc5ccc6c(c5)OCCO6)n4)cnn3n2)cc1 [GW818941],22,8,0,0,1,0,12,17,34,0,0,25,32,18,36,13,8,5,0,15
Cl.Cl.c1ccc(-c2cc3ccncc3cc2OC2CCNCC2)cc1 [GSK1122999],1,0,0,7,0,6,27,26,0,0,0,15,0,47,0,4,24,79,7,12
Fc1ccc(Nc2nccc(-c3c(-c4ccc(Cl)cc4)nn4ncccc34)n2)cc1F [GW829058],38,18,0,12,89,24,0,3,13,0,35,20,0,33,8,19,20,40,8,45
Clc1cc(Nc2ncnc3cc[nH]c23)ccc1OCc1ccccn1,10,23,26,4,22,0,5,2,2,12,0,0,44,0,19,11,8,28,0,9
COC(=O)c1c(-c2ccccc2)c2cc(Cl)ccc2c(=O)n1Cc1ccc(S(C)(=O)=O)cc1,4,0,19,0,4,0,0,19,0,0,17,0,0,0,7,0,0,2,0,0
COc1ccc(NC(=O)Nc2ccc(C)c(-c3ccc(C(=O)Nc4ccncc4)cc3)c2)cc1 [GSK1398475],0,0,19,0,0,0,17,17,0,0,0,0,10,0,0,0,0,5,0,0
Nc1nc(-c2cccnc2)c(-c2ccnc3ccccc23)s1 [GW684083],6,0,0,0,81,0,18,0,59,39,25,14,0,9,0,0,41,62,0,5
Fc1ccc(-c2ncn(CCCNCc3ccccc3)c2-c2ccncc2)cc1,23,0,26,0,12,0,13,0,38,3,19,12,20,20,0,0,44,0,0,0
OCCOCCn1ccc2ncnc(Nc3ccc(Oc4cccc(Cl)c4)c(Cl)c3)c21,0,31,0,0,0,0,0,0,0,0,0,0,0,0,0,0,0,0,0,0
O=c1cc(N2CCOCC2)nc2n(Cc3cccc(Cl)c3)ccn12 [GSK2296823],16,0,0,0,0,0,28,1,0,0,0,11,0,3,9,18,14,7,9,16
CS(=O)(=O)CCNCc1nc(-c2ccc3ncnc(Nc4ccc(OCc5cccc(F)c5)c(Cl)c4)c3c2)cs1.Cl [GW583340],0,0,22,0,0,0,6,0,0,0,0,37,0,12,0,94.7,0,16,0,0
COc1cc2ncnc(Nc3ccc(OCc4ccccc4Br)c(Cl)c3)c2cc1OC.Cl [GI261590],0,3,0,0,0,0,24,5,0,19,33,19,14,12,0,12,34,47,15,0
Cl.Fc1ccccc1COc1ccc(Nc2ncnc3ccc(-c4nnc(C(F)(F)F)o4)cc23)cc1Cl [GW424170],0,0,4,0,0,0,0,0,3,6,5,0,0,6,0,18,11,12,0,0
CN1CCC(n2cnc(-c3ccc(F)cc3)c2-c2ccnc(NC3CCNCC3)n2)CC1 [SB-229482],0,0,11,0,1,16,0,0,17,26,9,0,0,43,0,0,25,34,0,0
Cl.c1ccc(Cn2ncc3cc(Nc4ncnc5ccccc45)ccc32)cc1 [GW273749],0,0,15,0,0,0,12,0,0,0,0,37,0,11,18,11,0,12,0,19
O=C(CCO)NCCn1ccc2ncnc(Nc3ccc(Oc4cccc(C(F)(F)F)c4)c(Cl)c3)c21,0,0,0,0,0,0,0,0,0,0,0,0,0,2,0,0,0,0,0,0
CCc1nc(-c2cccc(C)c2)c(-c2ccnc(NC(=O)c3ccccc3)c2)s1,0,0,13,0,62,27,9,0,17,0,15,0,0,1,16,0,24,17,0,1
